Each structure is given as a SMILES string. About 14,000 (4.5%) of roughly 310,000 compounds showed an effect of 50% or more. Effects have a minus sign here. This excerpt belongs to a sample that is enriched for strong results.
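Note: peak tail current of the secondary pulse compared with the same well before compound.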

The target of the experiment is human ether-à-go-go-related gene (hERG) potassium channel (human, UniProt Q12809). The experiment in a line: primary screen, population patch clamp on CHO cells stably expressing hERG; higher = less effect of the substance.
Sequence of human ether-à-go-go-related gene (hERG) potassium channel (Q12809 whole entry, looked up): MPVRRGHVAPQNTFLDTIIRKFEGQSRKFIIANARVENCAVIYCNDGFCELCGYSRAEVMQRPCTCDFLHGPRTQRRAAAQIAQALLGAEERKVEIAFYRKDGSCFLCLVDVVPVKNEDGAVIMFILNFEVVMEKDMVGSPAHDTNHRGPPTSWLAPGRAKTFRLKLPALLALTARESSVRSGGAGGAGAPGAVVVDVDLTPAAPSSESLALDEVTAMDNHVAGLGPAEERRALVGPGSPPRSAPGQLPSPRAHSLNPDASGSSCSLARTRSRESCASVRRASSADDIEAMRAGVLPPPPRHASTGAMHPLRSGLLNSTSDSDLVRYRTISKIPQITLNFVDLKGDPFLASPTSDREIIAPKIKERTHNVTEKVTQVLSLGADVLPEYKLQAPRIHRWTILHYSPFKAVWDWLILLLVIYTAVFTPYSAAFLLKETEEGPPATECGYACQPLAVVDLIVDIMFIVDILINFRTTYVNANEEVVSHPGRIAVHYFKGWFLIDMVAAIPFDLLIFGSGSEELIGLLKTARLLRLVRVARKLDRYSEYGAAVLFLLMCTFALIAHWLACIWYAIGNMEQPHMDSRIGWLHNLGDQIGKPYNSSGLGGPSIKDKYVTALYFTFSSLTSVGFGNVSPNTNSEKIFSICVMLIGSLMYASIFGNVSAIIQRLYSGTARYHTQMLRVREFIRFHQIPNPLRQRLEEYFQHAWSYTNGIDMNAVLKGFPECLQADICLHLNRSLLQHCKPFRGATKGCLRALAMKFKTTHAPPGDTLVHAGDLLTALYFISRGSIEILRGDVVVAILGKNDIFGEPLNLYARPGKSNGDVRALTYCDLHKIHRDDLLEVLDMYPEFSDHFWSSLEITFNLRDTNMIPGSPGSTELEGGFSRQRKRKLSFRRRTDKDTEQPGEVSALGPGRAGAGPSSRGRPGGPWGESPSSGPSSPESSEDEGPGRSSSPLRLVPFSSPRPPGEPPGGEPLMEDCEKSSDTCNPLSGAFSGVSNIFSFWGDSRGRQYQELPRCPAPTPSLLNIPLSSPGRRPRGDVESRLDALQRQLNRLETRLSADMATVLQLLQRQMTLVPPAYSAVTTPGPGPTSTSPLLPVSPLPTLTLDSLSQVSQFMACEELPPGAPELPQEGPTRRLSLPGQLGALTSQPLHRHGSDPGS
In the case of `C[C@@H]1C(=O)O[C@H]2[C@H](O)[C@@]34[C@H]5C[C@@H](C(C)(C)C)[C@]36[C@@H](OC(=O)[C@@H]6O)O[C@@]4(C(=O)O5)[C@@]12O`, the “hERG current change (%, negative = inhibition) at 10uM” value is listed as 21.2%. The figure for `CN(CCCC(=O)Nc1ccccc1)S(=O)(=O)c1ccc(Cl)cc1` is -47.9%. The figure for `O=C(CCc1nc2ccccc2c(=O)[nH]1)N1CCN(S(=O)(=O)c2ccc(F)cc2)CC1` is -27.6%; for `COc1ccc(-c2cc(C(=O)c3c(N)n(C)c(=O)n(C)c3=O)c3ccccc3n2)cc1` it is -15.5%. As for `O=C(c1cnn2c(C(F)F)cc(-c3ccccc3)nc12)N1CCCc2ccccc21`, the “hERG current change (%, negative = inhibition) at 10uM” value was -3.45%. With `Cc1nn(C(C)C(=O)NCCCN2CCCCCC2)c(=O)c2c1sc1ccccc12` (stereo not shown), the “hERG current change (%, negative = inhibition) at 10uM” value was -28.1%. For the compound `COc1ccccc1OCc1cc(C(=O)N2CCN(C)C(c3ccccc3)C2)no1` (stereo not shown), the “hERG current change (%, negative = inhibition) at 10uM” value is -61.1%. Consider `CCC(COC)NCc1cn(-c2ccc(OC)cc2)nc1-c1cccc(F)c1` (stereo not shown), for which the “hERG current change (%, negative = inhibition) at 10uM” value is reported as -70.3%.

With `Cc1cc(C(=O)Nc2cccnc2)on1`, the “hERG current change (%, negative = inhibition) at 10uM” value is -3.6%. The result for `N#C/C(=C\c1c(F)cccc1Cl)S(=O)(=O)c1ccccn1` reads 3.15%; that for `CN(CC(=O)Nc1ccccn1)S(=O)(=O)c1ccc(Cl)cc1`, -9.34%. For the compound `CCCCOC(=O)Cn1c(=N)n(CCC)c2ccccc21.Cl`, the “hERG current change (%, negative = inhibition) at 10uM” value was -31.5%. As to `COCCN(C(=O)Nc1ccc(OC)cc1OC)C1CCN(C(C)=O)CC1`, the “hERG current change (%, negative = inhibition) at 10uM” value is given as 7.58%.

Consider `O=[N+]([O-])c1ccc(N2CCN(CC3CCCCC3)CC2)cc1`, for which the “hERG current change (%, negative = inhibition) at 10uM” value is -63%. The figure for `Cc1ccccc1CN1C(=O)c2ccccc2Sc2ccc(C(=O)NCCN3CCOCC3)cc21` is -69.6%; for `O=C(O)CCSc1nnc(-c2ccccc2)n1-c1ccccc1` it is -3.32%. The figure for `COc1ccc(NC(C)=O)cc1NC(=O)CN1CCN(CC(=O)Nc2ccc(Cl)cc2)CC1` is -69.8%. The result for `CN1CCc2nc(SCc3ccccc3Br)c(C#N)cc2C1` reads -28.2%; that for `CS(=O)(=O)c1ccc(C(=O)NCC(c2ccco2)N2CCCCC2)cc1` (stereo not shown), 18%; that for `Cc1nn(C(=O)c2ccco2)c(C)c1Sc1ccc([N+](=O)[O-])cc1`, 20.8%.

`CCC1CCc2sc(C(=O)NCC3CCCO3)cc2C1` (stereo not shown): the “hERG current change (%, negative = inhibition) at 10uM” value was -12.1%. For the compound `CCOc1cccc(-c2nn3c(-c4ccccn4)nnc3s2)c1`, the “hERG current change (%, negative = inhibition) at 10uM” value was found to be 6.33%. As for `CSc1ccc(CCNC(=O)C2CCCN(c3ncnc4c3nc3n4CCCCC3)C2)cc1` (stereo not shown), the “hERG current change (%, negative = inhibition) at 10uM” value is -61.8%. `O=C1CC2(CCN(C(=O)c3cccc(Cl)c3)CC2)Oc2ccccc21`: the “hERG current change (%, negative = inhibition) at 10uM” value is given as -78.5%. `CC(=O)Nc1ccc(NC(=O)c2cc[n+]([O-])cc2)cc1`: the “hERG current change (%, negative = inhibition) at 10uM” value was 25.2%. The figure for `COc1ccc(N2CCN(C(=O)c3cc(-c4ccc(F)cc4)[nH]c3C)CC2)cc1` is -67.4%; for `NC(=O)NC(=O)CSc1ccccc1` it is 17.1%; for `COc1ccccc1CCNC(=O)C1CCC(=O)N(Cc2ccccc2OC)C1` (stereo not shown) it is -13.2%. With `Cc1nc2ccccc2c(=O)n1NC(=O)C1CC1`, the “hERG current change (%, negative = inhibition) at 10uM” value turned out to be 16.3%. Take `O=C(Nn1cnnc1)c1ccc(Br)s1`: the “hERG current change (%, negative = inhibition) at 10uM” value is 13.9%.

On to `CCC(=O)c1ccc(OCC(=O)Nc2ccccc2C(=O)NC2CC2)cc1`, for which the “hERG current change (%, negative = inhibition) at 10uM” value was determined as -6.53%. For the compound `Cc1c(C)c2ccc(OCC(=O)NC3CCN(Cc4ccccc4)CC3)c(C)c2oc1=O`, the “hERG current change (%, negative = inhibition) at 10uM” value is on record as -42.7%. As for `O=C(CCC1CCCCC1)NNC(=O)NC12CC3CC(CC(C3)C1)C2`, the “hERG current change (%, negative = inhibition) at 10uM” value is 13.2%. The figure for `O=C(N[C@@H](Cc1ccccc1)C(=O)OCC(=O)N1CCOCC1)c1cccs1` is -9.98%.

With `CC(C)=CCN1CCN(Cc2cccc3nccnc23)CC1CCO` (stereo not shown), the “hERG current change (%, negative = inhibition) at 10uM” value is recorded as -8.42%.

Turning to `CCN(CC)S(=O)(=O)c1ccc(OC)c(NC(=O)c2ccc([N+](=O)[O-])cc2)c1`, the “hERG current change (%, negative = inhibition) at 10uM” value is on record as -34.9%. For `COc1ccccc1C1C(C#N)=C(N)Oc2c1c(-c1ccccc1)nn2-c1ccccc1` (stereo not shown), the “hERG current change (%, negative = inhibition) at 10uM” value is recorded as 0.699%.

Consider `CCN(CC(=O)Nc1c(F)cccc1F)C(=O)C1CC1`, for which the “hERG current change (%, negative = inhibition) at 10uM” value is reported as 3.28%. With `O=C(CSc1nc2ccccc2c(=O)n1Cc1ccccc1)NCc1ccco1`, the “hERG current change (%, negative = inhibition) at 10uM” value is reported as -39.6%. The figure for `CC(=O)c1ccc(OCCCC(=O)N2CCN(S(=O)(=O)c3cc(C)ccc3C)CC2)cc1` is -37.1%. Take `CCSc1nnc(NC(=O)c2cccnc2Cl)s1`: the “hERG current change (%, negative = inhibition) at 10uM” value was 16.3%. As to `CSc1ccc(CNC(C)C(O)c2ccccc2)cc1.Cl` (stereo not shown), the “hERG current change (%, negative = inhibition) at 10uM” value is listed as -51.4%. For `CC(=O)N1CCN(c2ccc([N+](=O)[O-])cc2C#N)CC1`, the “hERG current change (%, negative = inhibition) at 10uM” value is -88%.

With `O=C(/C=C/c1cn(CC(O)CN2CCCCC2)c2ccccc12)c1cccs1` (stereo not shown), the “hERG current change (%, negative = inhibition) at 10uM” value is recorded as -54.4%.

On to `O=C(c1ccc(Br)cc1)c1cc([N+](=O)[O-])ccc1N1CCOCC1`, for which the “hERG current change (%, negative = inhibition) at 10uM” value turned out to be -30.7%. In the case of `O=C(CN1CCN(S(=O)(=O)c2ccc(Br)cc2)CC1)N/N=C/c1cccnc1`, the “hERG current change (%, negative = inhibition) at 10uM” value was -31.6%. With `CCCCCc1cc(=O)oc2c(C(CCN3CCCCC3)c3ccc(OC)cc3)c(OC)cc(OC)c12` (stereo not shown), the “hERG current change (%, negative = inhibition) at 10uM” value is given as -59.1%. `CCn1c(COc2ccccc2C)nc2ccccc21`: the “hERG current change (%, negative = inhibition) at 10uM” value is 4.07%.

On to `O=c1[nH]c(Cl)ccc1CN1CCOCC1`, for which the “hERG current change (%, negative = inhibition) at 10uM” value is recorded as 14.5%. Turning to `Cc1ccsc1C(=O)N1CCCC(N(C)Cc2ccccc2)C1` (stereo not shown), the “hERG current change (%, negative = inhibition) at 10uM” value stood at -13.9%. The figure for `O=C(CSc1ccsc1[N+](=O)[O-])N1CCN(c2ccc(Cl)cc2)CC1` is 10%.

As for `Cc1ccc(S(=O)(=O)N(C)/N=C/c2ccc(C(=O)O)cc2)cc1`, the “hERG current change (%, negative = inhibition) at 10uM” value is listed as -7.51%. For the compound `CN(C(=O)c1ccc(NC(=O)Cc2ccc(NC(=O)C3CCN(C(=O)C4CCCC4)CC3)cc2)cc1)C1CC1`, the “hERG current change (%, negative = inhibition) at 10uM” value is recorded as 22.8%. The result for `O=C(Nc1cccc(Br)c1)c1ccc(CN2CCc3ccccc3C2)cc1` reads -1.55%; that for `CCn1c(COc2ccccc2C)nnc1SCC(=O)O`, 16.3%. Consider `O=C(NC1CCCCC1)C(c1ccc2ncccc2c1)N(Cc1ccc2c(c1)OCO2)C(=O)c1cccs1` (stereo not shown), for which the “hERG current change (%, negative = inhibition) at 10uM” value is recorded as -37.1%. The result for `CCOC(=O)N1CCC(NC(=O)c2cccn3c(=O)c4cc(Br)ccc4nc23)CC1` reads 3.69%; that for `COc1ccccc1NC(=O)c1ccc(S(=O)(=O)N(C)c2ccccc2)cc1`, -3.47%; that for `Cc1nc2ccc(C(=O)N/N=C/c3ccccc3O)cc2[nH]1`, 9.25%.

In the case of `Cc1cccc(S(=O)(=O)c2c(N)n(/N=C/c3cccnc3)c3nc4ccccc4nc23)c1`, the “hERG current change (%, negative = inhibition) at 10uM” value turned out to be -4.67%. The result for `Cn1c(SCCC(=O)O)nnc1-c1ccncc1` reads 1.73%.

Turning to `O=C(N/N=C/c1ccc(O)cc1)c1cc(-c2ccccc2)nc2ccccc12`, the “hERG current change (%, negative = inhibition) at 10uM” value is 11.2%. As for `COc1ccccc1C(=O)Nc1ccc2c(c1)nc(CN1CCN(C(C)=O)CC1)n2C`, the “hERG current change (%, negative = inhibition) at 10uM” value is -80%. As to `CCN(CC)S(=O)(=O)c1ccc(N2CCOCC2)c(NC(=O)c2ccc(NC(C)=O)cc2)c1`, the “hERG current change (%, negative = inhibition) at 10uM” value is on record as -0.15%. The figure for `O=C(NCc1ccncc1)c1ccc(Cl)c(S(=O)(=O)N2CCOCC2)c1` is 12.4%; for `COc1ccc(C2(O)CCN(Cc3nnnn3Cc3ccc(C)cc3)CC2)cc1` it is -21.4%; for `O=C(CCCc1nc(-c2ccc(Cl)cc2)no1)Nc1cccnc1` it is -24.6%. On to `CCCNC(=O)C(Cc1cccc(Cl)c1)NC(=O)c1ccc(C#N)cc1` (stereo not shown), for which the “hERG current change (%, negative = inhibition) at 10uM” value is -11%. The figure for `CC(=O)N1CCC(=NNc2ccnc3cc(Cl)ccc23)CC1` is -22.2%; for `CN1C(=O)N(C)C(=O)C(CCc2ccccn2)(CCc2ccccn2)C1=O` it is 3.54%; for `CCOC(=O)N1CCC(NC(=O)Cn2c3c(c(-c4ccccc4Cl)cc2=O)CCC3)CC1` it is -8.61%. The result for `Cc1ccc2oc(C(=O)Nc3cc(C)on3)c(C)c2c1` reads -1.98%.

Take `O=C(CCN1C(=O)c2cccc3cccc(c23)C1=O)NCc1cccnc1`: the “hERG current change (%, negative = inhibition) at 10uM” value came to -16.7%. The result for `COc1ccc(N2CCN(C3CCCN(Cc4ccc(F)cc4)C3)CC2)cc1` (stereo not shown) reads -32.8%. As for `CC(C)C(NS(=O)(=O)c1cccc2nsnc12)C(=O)NCc1ccc2c(c1)OCO2` (stereo not shown), the “hERG current change (%, negative = inhibition) at 10uM” value is listed as -18.7%.

In the case of `CC(C)c1ccc(/C=C(\NC(=O)c2ccccc2)C(=O)NCCCN2CCOCC2)cc1`, the “hERG current change (%, negative = inhibition) at 10uM” value is reported as -71.4%.

`O=C(COC(=O)/C=C/c1ccccc1Cl)NC1CCCC1`: the “hERG current change (%, negative = inhibition) at 10uM” value is recorded as 14.6%.

For the compound `CSCCC(NC(=O)COc1ccccc1)C(=O)N1CCN(C(C)=O)CC1` (stereo not shown), the “hERG current change (%, negative = inhibition) at 10uM” value is reported as -5.67%. For `CC(=O)c1ccc(S(=O)(=O)N2CCC3(CC2)CC(=O)c2ccccc2O3)cc1`, the “hERG current change (%, negative = inhibition) at 10uM” value is given as -42.6%. With `CCN(CCCNC(=O)c1c(C)cc(=O)oc1C)c1cccc(C)c1`, the “hERG current change (%, negative = inhibition) at 10uM” value is recorded as -65.3%.

As for `O=C(NCCCn1ccnc1)c1cc(-c2ccc(Cl)cc2)nc2ccccc12`, the “hERG current change (%, negative = inhibition) at 10uM” value is on record as -68.8%.

For `CC(NC(=O)CCNC(=O)c1ccc(Br)cc1)c1ccc(-n2ccnc2)cc1` (stereo not shown), the “hERG current change (%, negative = inhibition) at 10uM” value is reported as -66.5%. The figure for `COc1ccc(OC)c(-c2csc(NC(=O)CSc3nnnn3C)n2)c1` is 4.17%. As to `Cc1noc(C)c1COc1cccc(C(=O)OC(C)C(=O)Nc2ccc3c(c2)OCO3)c1` (stereo not shown), the “hERG current change (%, negative = inhibition) at 10uM” value is recorded as -61.2%. The figure for `CC(=O)N1CCc2c(sc(NC(=O)CCS(=O)(=O)c3ccccc3)c2C(N)=O)C1` is 5.3%.

The record behind these values is paper PMC4336329 (PLoS ONE, 2015).
